Data on 7 compounds can be found in PubChem BioAssay (NCI).

About 83,000 compounds went through this panel and 20% of them were active in at least one assay; those are over-represented in the sample as a whole.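 Method: cells in 96-well plates; compound added at one concentration; 48 h incubation; percent growth measured; values under 10 scored active.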 Values without a mark were called inactive. Calls of active or inactive are those of the source.

Assay in all cases: NCI-60 one-dose screen, 48 h (100 = growth as untreated, 0 = no growth, -100 = all killed)
Conditions in all cases: 10 µM unless noted

The test system of test [1] is NCI-H23 lung.
Test [2] has as its system NCI-H226 lung.
In test [3] the test system is NCI-H322M lung.
In test [4] the test system is HOP-62 NSCLC.
For test [5], the system named is NCI-H460 lung.
Test [6] has as its system HOP-92 NSCLC.
Test [7] concerns NCI-H522 lung.
The test system of test [8] is A549/ATCC NSCLC.
The test system of test [9] is 786-0 renal.
The subject of test [10] is COLO 205 colon.
The test system of test [11] is DU-145 prostate.
Test [12] has as its system K-562 leukemia.
In test [13] the test system is MALME-3M melanoma.
For test [14], the system named is MDA-MB-231 breast.
Test [15] deals with RXF 393 renal.
For test [16], the system named is SF-268 CNS.
In test [17] the test system is SF-295 CNS.
For test [18], the system named is SF-539 CNS.
Test [19] concerns UACC-257 melanoma.
In test [20] the test system is M14 melanoma.

For `O=C(/C=C/C=C/c1csc(Br)n1)NO`, the growth in test [1] is 103%; in test [2], 103%; in test [3], 99.4%; in [4] it was 112%; in test [5] it was 92.2%; in [6] it was 129%. The growth is 79.1% in [7]; 93.5% in test [8]; 101% in test [9]; 110% in [10]; 94.3% in test [11]; 73% in [12]. The growth was 85.2% in [13]; 106% in test [14]; 95.2% in [15]; 102% in test [16]; 107% in [17]; 83.2% in test [18]. Moreover, the values for the growth in test [19] and in test [20] were 79.8% and 94.6%, respectively.

For `Cc1ccsc1[C@H]1c2[nH]c3ccccc3c2C[C@H]2C(=O)N(CCCCCCC(=O)NO)CC(=O)N12`, the growth was 89.6% in test [1]; 97.3% in test [2]; 81.1% in test [3]; 101% in [4]; 78.4% in test [5]; 92.6% in [6]. Moreover, the growth in [7] is 58.8%; in test [8], 99.3%; in test [9], 99.1%; in test [10], 96.5%; in test [11] it was 90.6%; in test [12], 58.2%. The growth in test [13] is 25.6%; in test [14], 96.8%; in [15], 85.9%; in test [16], 105%; in test [17], 95.1%; in [18], 77.9%. Besides, the figures for the growth in test [19] and in test [20] were 76% and 86.4%, respectively.

In the case of `C[C@H](Nc1ncnc2ccc(-c3cnc(Cl)c(NS(C)(=O)=O)c3)cc12)c1ccccc1`, the growth in [1] is -5.76% (active); in test [2] it was 1.56% (active); in test [3] it was -31.1% (active); in test [4], -16.3% (active); in [5], 4.11% (active); in test [6] it was -11.7% (active). Besides, the growth was -48.8% (active) in test [7]; -49.8% (active) in test [8]; -6.23% (active) in test [9]; -93.2% (active) in test [10]; -2.78% (active) in test [11]; 17.2% in [12]. Further, the growth was -43.1% (active) in test [13]; -17.1% (active) in test [14]; -54.5% (active) in [15]; -3.03% (active) in test [16]; -25.6% (active) in [17]; -42.8% (active) in test [18]. In addition, the growth was -18.4% (active) in test [19] and -13.5% (active) in test [20].

Consider `C=C(C=O)[C@@H]1CC[C@]2(C(=O)O)CC[C@]3(C)C(CC[C@@H]4[C@@](C)(CCC#N)[C@H](C(=C)C=O)CC[C@]43C)[C@@H]12` (stereo not given in full), for which the growth is 17.6% in test [1]; -16.4% (active) in test [2]; 98.6% in test [3]; 115% in test [4]; 96.7% in [5]; 13.6% in test [6]. For the same compound, the growth in [7] was 81.4%; in test [8] it was 82.7%; in test [9], 59.7%; in test [10], 108%; in [11], 43.2%; in test [12], 4.17% (active). Further, the growth in test [13] was 5.28% (active); in test [14], 43.8%; in test [15], 44%; in [16] it was 64.9%; in [17] it was 62.7%; in test [18], 13.4%. Further, the growth was 12.4% in [19] and 13.2% in test [20].

In the case of `CN(C)CC(=O)Nc1nc(-c2cccc(NS(=O)(=O)c3cccc4c(N(C)C)cccc34)c2)cs1`, the growth is 75.6% in [1]; 74.1% in test [2]; 96.2% in test [3]; 103% in [4]; 92.4% in [5]; 60.8% in [6]. Further, the growth in test [7] was 76.7%; in [8] it was 80.1%; in test [9] it was 90.5%; in [10], 104%; in test [11], 103%; in test [12] it was 65.1%. Further, the growth was 85.2% in [13]; 83.8% in test [14]; 88.5% in test [15]; 96.4% in test [16]; 70.4% in test [17]; 93.3% in [18]. The results for the growth in [19] and in test [20] were 86% and 100%, respectively.

For the compound `Brc1ccc2[nH]cc(-c3nn4cc(-c5nccs5)nc4s3)c2c1`, the growth in test [1] was 31.2%; in test [2] it was 50.5%; in [3], 51.5%; in [4], 12.8%; in [5] it was -45.3% (active); in test [6], -28.1% (active). Moreover, the growth in test [7] was 67.6%; in test [8], 4.76% (active); in test [9], -74.5% (active); in test [10], 11%; in test [11] it was 20.8%; in test [12] it was 13.1%. In addition, the growth was -7.45% (active) in [13]; -13.5% (active) in test [14]; -46.4% (active) in [15]; 31.7% in test [16]; 37.1% in test [17]; 29.7% in [18]. Moreover, the growth was 56.8% in test [19] and 13.3% in test [20].

Consider `CC1=C(SCC(=O)OCCCCCC(C)C)C(=O)c2ccccc2C1=O`, for which the growth in [1] was 89%; in test [2], 93.8%; in test [3], 100%; in [4], 106%; in test [5] it was 102%; in [6] it was 85%. The growth in test [7] was 68.4%; in test [8], 105%; in test [9] it was 99.9%; in test [10] it was 125%; in test [11], 109%; in [12] it was 81.1%. Besides, the growth in test [13] is 116%; in [14], 83.5%; in test [15], 94.2%; in [16] it was 96.4%; in [17], 101%; in test [18], 88.8%. For the same compound, the figures for the growth in test [19] and in test [20] were 104% and 96.8%, respectively.
